The entries come from a sample that favours hits as a whole.
PI5P4K alpha inh = blocks human PI5P4K alpha kinase activity; PI5P4Kalpha enzyme, ADP-Glo luminescence, 60 min; stronger effect = lower value; max response, %; 330,000 tested, 1.2% active; AID 652105; active means max response of -50% or lower; inconclusive means between -30% and -50%; inactive means -30% or higher; further: value at the top dose of about 77 µM
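Controls without substrate or without enzyme flank wells where PI5P4Kalpha converts substrate using 5 microM ATP (final). Incubation lasts 60 minutes at room temperature; ADP formed is read by ADP-Glo luminescence.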
Tb PGK inh = blocks T. brucei phosphoglycerate kinase; P07378; Potency, µM (doses to about 57.5 µM), for the others: at the top dose activity change, negative = inhibition, most hits filed as inhibitors; 380,000 tested, 0.043% active; AID 602233; PGK/GAPDH coupled, Kinase-Glo luminescence, 60 min; further: potency means the concentration at half of the fitted maximal effect; nearly all actives have a fitted effect of over 60% in size
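Recombinant glycosomal PGK reaction used 1,3-bisphosphoglycerate generated in-well by GAPDH (100nM final) in 100mM TEA pH 7.6, 5mM MgCl2, 0.01% Tween-20. After 60 minutes at room temperature, ATP was read by Kinase-Glo Plus luminescence end-point.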
Pin1 inh = human Pin1 inhibition | Q13526 | Pin1 FP peptide displacement, HiFluor488, 10 min | Potency, µM (highest dose often 115 µM), without a hit: at the highest dose activity, negative = inhibition, usual class: inhibitors | 390,000 tested, 0.009% active | AID 504891; active means well fitted inhibition curve with a large enough effect in the polarisation, with a control signal flat, not every such curve was filed as active; inconclusive means small, poorly fitted or top-dose-only effect, or effect the other way, or a change in a side signal; inactive means no such curve, though single readings can be large or run the other way; the % refers to the polarisation; further: potency means the concentration at half of the fitted maximal effect
Target sequence (Q13526 whole entry, looked up): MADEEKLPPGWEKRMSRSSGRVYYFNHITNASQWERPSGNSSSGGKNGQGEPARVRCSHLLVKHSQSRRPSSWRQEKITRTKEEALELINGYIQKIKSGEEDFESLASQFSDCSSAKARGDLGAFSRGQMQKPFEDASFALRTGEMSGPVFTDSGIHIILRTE
PI4K2A inh = PI4K2A (human) kinase inhibition; purified PI4K2A, ADP-Glo luminescence, 1 h; stronger effect = lower value; activity change, negative = inhibition, % at 76.9 µM; 420,000 tested, 0.13% active; Q9BTU6; in the data active means activity change below about -50%; inconclusive means mostly about -30% to -49%;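 further: -100% = wells without enzyme as full effect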
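In this quantitative HTS, ADP production by PI4K2A was quantified luminescently after 1 h at ambient temperature; 100 microM adenosine served as plate-quality control.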
Tb PFK block = inhibitors of T. brucei phosphofructokinase | Potency, µM (highest dose often 57.5 µM), without a hit: top-dose activity, negative = inhibition, usual class: inhibitors | 330,000 tested, 0.17% active | AID 485367 | O15648 | T. brucei PFK, ADP-Glo luminescence;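 further: potency means the concentration at half of the fitted maximal effect; 0% = uninhibited 1x PFK enzyme wells and -100% = no-enzyme wells; nearly all actives have a fitted effect of over 60% in size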
Target sequence (O15648 whole entry, looked up): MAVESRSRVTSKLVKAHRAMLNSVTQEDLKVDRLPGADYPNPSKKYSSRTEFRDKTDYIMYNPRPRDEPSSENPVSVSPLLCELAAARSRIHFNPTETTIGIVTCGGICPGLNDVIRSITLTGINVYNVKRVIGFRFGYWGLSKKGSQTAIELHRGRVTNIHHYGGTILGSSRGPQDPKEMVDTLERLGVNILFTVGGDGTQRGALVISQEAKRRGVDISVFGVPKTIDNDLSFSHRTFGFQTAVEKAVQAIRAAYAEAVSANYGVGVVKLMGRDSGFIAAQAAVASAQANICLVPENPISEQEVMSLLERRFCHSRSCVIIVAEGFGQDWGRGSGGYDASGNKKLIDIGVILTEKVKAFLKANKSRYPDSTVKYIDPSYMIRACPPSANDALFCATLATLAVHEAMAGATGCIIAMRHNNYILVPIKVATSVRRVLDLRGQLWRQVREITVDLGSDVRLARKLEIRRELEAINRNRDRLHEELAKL
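Compounds were pin-transferred as a titration series up to 57 uM into substrate buffer (0.5 mM F6P, 0.1 mM ATP, pH 8.0), then 1.25 nM PFK was added and reactions ran 45 min before ADP-Glo detection.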
* hit, by the source's call; i = inactive; ? = inconclusive; nt = not tested or not shown. Unless noted, the call rests on the fitted dose curve; in most records, active means well fitted curve in the direction sought with a large enough effect; inconclusive means small, poorly fitted or top-dose-only effect, or another doubt; inactive means no such curve, though single readings can be large; an effect the other way counts as inactive or inconclusive. Unless noted, on the % scale 0 is the no-effect control and ±100 the full control effect.

SMILES	PI5P4K alpha inh	Tb PGK inh	Pin1 inh	PI4K2A inh	Tb PFK block
COC(=O)C1=C(c2cc3ccccc3s2)C[C@@H]2CC[C@H]1N2C(=O)N1CCOCC1	11.6	-0.1%	2.1%	-0.1	nt
CC/C(=N\NC(=O)c1ccccc1)c1c(O)n(C2CCCCC2)c(=O)[nH]c1=O	-56.6*	-0.8%	-8.3%	-6.9	1.7%
Cc1sc2ncn(CC(=O)N3CCC4(CC3)OCCO4)c(=O)c2c1C	-0.1	1.2%	-0.4%	11.4	5.9%
O=C1NC(=O)N(Cc2ccccc2)C(=O)/C1=C/C=C/c1ccco1	-52.9*	-5.1%	?	?	?
Cc1nc2ccc(Cl)cc2c(=O)n1-c1ccc([N+](=O)[O-])cc1	0.0	i	6.7%	2.7	-3.6%
S=P(Nn1cnnc1)(c1ccccc1)c1ccccc1	6.4	-2.5%	10.3%	-7.0	-1.1%
Cc1ccc(N2C(=O)/C(=C/c3ccc(CN(CCC#N)S(C)(=O)=O)o3)C(=O)NC2=S)cc1	-70.9*	?	?	-22.0	-2.1%
C[C@]12CCC3C(CCC4=C/C(=N/OCC(=O)NC(CCC(N)=O)C(=O)O)CC[C@@]43C)C1CCC2O (some centres not stated)	-2.6	i	-2.0%	-6.1	0.6%
O=C1NC(=O)N(c2ccc(F)cc2)C(=O)/C1=C/c1ccc(N2CCOCC2)cc1	-19.6	5.2%	1.8%	-6.5	0.3%
CC(=O)/C=C/c1ccccc1	4.4	-7.5%	-16.9%	0.8	-4.4%
CCCCn1c(=O)c(C=Nc2cccnc2Cl)c(O)n(CCCCl)c1=O	3.6	12.0%	?	-4.2	2.9%
COc1cc(O)cc2c1C(=O)OC(C)CCCC(=O)CCC/C=C\2 (configuration not stated)	-6.7	5.6%	-0.8%	-5.1	4.0%
O=C(/C=C/c1ccccc1)c1c(O)n(CCc2ccccc2)c(=O)[nH]c1=O	-27.4	-2.2%	-3.0%	-2.5	2.4%
CCCCNC(=O)CN1C(=O)CN=C(c2ccccc2)c2ccccc21	-1.3	-0.5%	2.1%	-2.1	1.6%
COc1ccc(CN2C(=O)NC(=O)/C(=C\c3ccco3)C2=O)cc1	-77.3*	?	8.1%	-24.1	-0.3%
CCOc1cc(C=C2C(=O)NC(=S)NC2=O)ccc1O	-76.8*	1.2%	-8.7%	-6.3	nt
Cc1cc(O)c2c(c1)C(=O)C13C(=C2O)C(=O)[C@H]2[C@@H](O)[C@@H]1[C@H]1[C@H](O)[C@@H]3C(=O)C3=C(O)c4c(O)cc(C)cc4C(=O)C312 (some centres not stated)	-52.6*	-9.2%	16.3%	-75.3*	7.9%
CCc1cc(=O)oc2cc(OCC(=O)N3C[C@H]4C[C@@H](C3)c3cccc(=O)n3C4)ccc12	-2.1	-4.8%	1.7%	-0.1	0.5%
COC(=O)C(C)Oc1cc(C)cc2oc(=O)c3c(c12)CCC3 (configuration not stated)	-6.1	i	-4.1%	-2.0	2.5%
COc1ccc(/C=N/NC(=O)c2cccc([N+](=O)[O-])c2)cc1OC	0.9	-9.8%	?	3.8	0.5%
COc1ccc(/C=C/C=C2C(=O)NC(=S)NC2=O)cc1	-50.2*	0.9%	31.5%	-5.1	nt
O=[N+]([O-])c1cc(S(=O)(=O)c2ccc(O)c([N+](=O)[O-])c2)ccc1O	-64.2*	?	?	-1.6	20.6%
Cc1ccc(/C=C2/C(=O)NC(=O)N(CCc3ccc(F)cc3)C2=O)o1	-67.4*	-2.5%	48.0%	-25.4	1.4%
COc1ccccc1N1CCN(C2CCCN(C(=O)COc3ccccc3Cl)C2)CC1 (configuration not stated)	-6.3	-4.3%	-2.5%	0.4	0.0%
CC1CCC(N2CCN(C(=O)COc3ccccc3)CC2)CC1 (configuration not stated)	-8.0	-1.3%	-3.9%	4.2	-5.1%
SMILES	PI5P4K alpha inh	Tb PGK inh	Pin1 inh	PI4K2A inh	Tb PFK block
CC(=O)Nc1ccc([As](=O)(O)c2ccc([N+](=O)[O-])cc2)cc1	-13.6	-6.4%	-4.9%	1.5	-2.0%
CC[C@H](C)/C=C(C)/C=C/C1=CC2=C(Cl)C(=O)[C@](C)(OC(C)=O)C(=O)C2=CO1	-104.3*	?	?	?	0.1%
O=C1NC(=O)N(Cc2ccc(F)cc2)C(=O)/C1=C\c1ccc(N2CCCC2)cc1	-58.9*	-3.4%	?	-15.5	-2.4%
C/C(=N\NC(=O)c1ccccc1)c1c(O)n(Cc2ccccc2)c(=O)[nH]c1=O	-68.1*	-1.4%	18.2%	0.3	4.0%
O=C1NC(=O)N(CCc2ccc(F)cc2)C(=O)/C1=C/c1ccco1	-75.3*	?	2.6%	-21.2	-7.2%
CN(C)c1ccc(/C=C2\C(=O)NC(=O)N(CCc3ccc(F)cc3)C2=O)cc1	-82.2*	1.5%	50.5%	-29.7	-5.4%
Cc1ccc2c(c1)cc1c(=O)n(CC(=O)N3CCC4(CC3)OCCO4)nc(C)n12	-6.0	-5.8%	2.7%	2.8	0.0%
C=CCN1C(=O)/C(=C/c2cccs2)C(=O)NC1=S	-85.7*	2.6%	26.9%	-0.9	-0.3%
CN(C)c1ccc([N+](=O)[O-])c([N+](=O)[O-])c1	-6.9	-3.0%	-1.2%	4.7	nt
COc1cc(OC)c(OC)cc1/C=C1/C(=O)NC(=O)N(Cc2ccccc2)C1=O	?	-1.5%	27.6%	-52.7*	7.2%
CCOC(=O)c1c(/N=C/c2c(O)n(-c3cccc(C)c3)c(=O)[nH]c2=O)sc2c1CCCC2	2.8	-2.0%	19.9%	-4.4	0.1%
CCn1c(O)c(/C(C)=N/N2CCCCC2c2cccnc2)c(=O)[nH]c1=S (configuration not stated)	-6.5	i	?	4.8	0.0%
CCN1C(=O)C(=C2C=C(C)N(Cc3ccco3)C(C)=C2)C(=O)N(CC)C1=S	-0.2	-7.8%	-3.8%	-0.5	-3.5%
Cc1ccc(/C=C2\C(=O)NC(=S)N(c3ccc(F)cc3)C2=O)o1	-58.8*	-11.1%	?	-11.0	1.4%
C/C(=N\NC(=S)Nc1ccccc1)c1c(O)n(C)c(=O)n(C)c1=O	-52.6*	5.0%	-4.9%	-1.0	5.8%
COc1cc(/C=C/C(=O)c2c(O)n(CCc3ccccc3)c(=O)[nH]c2=O)ccc1O	-64.7*	-1.5%	?	-5.7	-3.2%
C/C(=N\Nc1cccc2ccccc12)c1c(O)n(Cc2ccccc2)c(=O)[nH]c1=O	-54.5*	i	?	-6.7	-7.5%
C/C(=N\NC(=O)c1ccncc1)c1c(O)n(-c2ccccc2)c(=O)[nH]c1=O	-10.0	i	4.9%	0.6	0.8%
NC(Cc1cc(O)c(O)cc1O)C(=O)O (configuration not stated)	nt	nt	nt	-80.2*	0.849µM*
CCOP(=S)(OCC)Oc1ccc2c(C)c(Cl)c(=O)oc2c1	7.0	-4.3%	1.4%	-4.3	nt
COc1cccc(N2C(=O)/C(=C/c3ccc(C)o3)C(=O)NC2=S)c1	-58.7*	nt	?	-12.1	-0.8%

Source: PubChem BioAssay
